# Results published in PubChem BioAssay (Tox21).
# Records with an inconclusive call do not appear. A call without a number means that no potency is given here. The source made the active and inactive calls. Unless noted, the call rests on the fitted dose curve; in most records, active means well fitted curve in the direction sought with a large enough effect; inconclusive means small, poorly fitted or top-dose-only effect, or another doubt; inactive means no such curve, though single readings can be large; an effect the other way counts as inactive or inconclusive.
# Assays:
# [1] = qHTS assay to identify small molecule phospholipidosis (PLD) inducers (AID 1259344)
# Summary of the method: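 HepG2 cells grown on collagen I take up LipidTOX Red while exposed to compound for 24 h; after fixation they are imaged at 20x and pit metrics are extracted.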
# [2] = qHTS assay to identify small molecule agonists of the sonic hedgehog signaling (Shh) pathway - cell viability counter screen (AID 1259366; active means well fitted curve in the direction sought with a large enough effect in the repeat runs; an effect the other way counts as inactive or inconclusive; further: potency means the concentration at half of the fitted maximal effect; nearly all actives have a fitted effect of over 50% in size)
# Summary of the method: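 Cytotoxicity counter screen run in the same wells as the Shh reporter assay. NIH/3T3 cells carrying a Gli1 response element–driven luciferase were treated with DMSO-dissolved compounds for 24hr, and live-cell protease activity was measured with CellTiter-Fluor.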
# [3] = qHTS assay to identify small molecule antagonists of the sonic hedgehog signaling (Shh) pathway - cell viability counter screen (AID 1259367; active means well fitted curve in the direction sought with a large enough effect in the repeat runs; an effect the other way counts as inactive or inconclusive; further: potency means the concentration at half of the fitted maximal effect; nearly all actives have a fitted effect of over 55% in size)
# Summary of the method: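 After a 4 hr settling period, 3T3 Gli1-Luc cells were treated with DMSO-dissolved chemicals and conditioned medium, kept 24 hr at 37C in 5% CO2, and assayed for viability by CellTiter-Fluor fluorescence following 1 hr reagent incubation.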
# [4] = qHTS assay to identify small molecule antagonists of the sonic hedgehog signaling (Shh) pathway (AID 1259369; calls by dose curve; further: nearly all actives have a fitted effect of over 45% in size; further: potency means the concentration at half of the fitted maximal effect)
# Summary of the method: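 Inhibition of Shh signalling is measured as reduced Gli1-response-element firefly luciferase output in an NIH/3T3-derived stable reporter clone stimulated with conditioned medium for 24hr.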
structure (smiles),measurement,setting,value
CCCCCCCCCCCCCCCCCC(=O)O,Potency,[1],inactive
O=C[C@H](O)[C@@H](O)[C@@H](O)[C@H](O)CO,Potency,[1],inactive
CCN(CC)C(=O)[C@]1(c2ccccc2)C[C@@H]1CN,Potency,[1],inactive
CC(=O)O[C@H]1C[C@@H]2CC[C@@H]3[C@H](CC[C@@]4(C)[C@H]3C[C@H]([N+]3(C)CCCCC3)[C@@H]4OC(C)=O)[C@@]2(C)C[C@@H]1[N+]1(C)CCCCC1,Potency,[1],inactive
CC/C(=C(/CC)c1ccc(OP(=O)(O)O)cc1)c1ccc(OP(=O)(O)O)cc1,Potency,[1],inactive
NS(=O)(=O)c1cc(Cl)c(Cl)c(S(N)(=O)=O)c1,Potency,[1],inactive
CO/N=C(\C(=O)N[C@@H]1C(=O)N2C(C(=O)[O-])=C(C[n+]3cccc4c3CCC4)CS[C@H]12)c1csc(N)n1,Potency,[1],inactive
CC(C)NCC1CCc2cc(CO)c([N+](=O)[O-])cc2N1 (configuration not stated),Potency,[1],inactive
O=S(=O)(O)CC(S)CS (configuration not stated),Potency,[1],inactive
CC(C)c1ncc([N+](=O)[O-])n1C,Potency,[1],inactive
C[Se]CC[C@H](N)C(=O)O,Potency,[1],inactive
C/C=C/C1=C(C(=O)O)N2C(=O)[C@@H](NC(=O)[C@H](N)c3ccc(O)cc3)[C@H]2SC1,Potency,[1],inactive
NCCCC(=O)O,Potency,[1],inactive
CCN(CC)CCOC[C@H]1O[C@@H](O)[C@H](OCCN(CC)CC)[C@@H](O)[C@@H]1O,Potency,[1],inactive
OCC1(CO)COC(C(Cl)(Cl)Cl)OC1,Potency,[1],inactive
CCOc1cc(CC(=O)N[C@@H](CC(C)C)c2ccccc2N2CCCCC2)ccc1C(=O)O,Potency,[1],inactive
CC(C)CCC[C@@H](C)[C@H]1CC[C@H]2[C@@H]3CC=C4C[C@@H](O)CC[C@]4(C)[C@H]3CC[C@]12C,Potency,[1],inactive
CO/N=C(\C(=O)N[C@@H]1C(=O)N2C(C(=O)[O-])=C(C[n+]3ccc(N)n3CCO)CS[C@H]12)c1csc(N)n1,Potency,[1],inactive
CC(C)COC(=O)OCN1C(=O)CN(CCN2CC(=O)N(COC(=O)OCC(C)C)C(=O)C2)CC1=O,Potency,[1],inactive
CC(=O)Nc1ccc(OC(C)=O)cc1,Potency,[1],inactive
CO/N=C(\C(=O)N[C@@H]1C(=O)N2C(C(=O)O)=C(CSc3nc(C)c(CC(=O)O)s3)CS[C@H]12)c1csc(N)n1,Potency,[1],inactive
C=N[C@@H](C(=O)N[C@@H]1C(=O)N2[C@@H]1SC(C)(C)[C@@H]2C(=O)O)c1ccccc1,Potency,[1],inactive
NC(=O)C1c2ccccc2CCc2ccccc21,Potency,[1],inactive
CC(C)C[C@H](NC(=O)[C@@H](COC(C)(C)C)NC(=O)[C@H](Cc1ccc(O)cc1)NC(=O)[C@H](CO)NC(=O)[C@H](Cc1c[nH]c2ccccc12)NC(=O)[C@H](Cc1cnc[nH]1)NC(=O)[C@@H]1CCC(=O)N1)C(=O)N[C@@H](CCCN=C(N)N)C(=O)N1CCC[C@H]1C(=O)NNC(N)=O,Potency,[1],inactive
CNC(=O)OCc1cccc(COC(=O)NC)n1,Potency,[1],inactive
CC(CNC(=O)c1cccnc1)NC(=O)c1cccnc1 (configuration not stated),Potency,[1],inactive
Cc1cc(-c2ccc(N=Nc3ccc4c(S(=O)(=O)O)cc(S(=O)(=O)O)c(N)c4c3O)c(C)c2)ccc1N=Nc1ccc2c(S(=O)(=O)O)cc(S(=O)(=O)O)c(N)c2c1O,Potency,[1],inactive
NC(=O)[C@@H]1CCCN1C(=O)[C@H](Cc1cnc[nH]1)NC(=O)[C@@H]1CCC(=O)N1,Potency,[1],inactive
O=C1c2ccccc2CN2C(=O)c3ccccc3CN12,Potency,[1],inactive
CC(C)[N+]1(C)[C@@H]2CC[C@H]1CC(OC(=O)C(CO)c1ccccc1)C2 (some centres not stated),Potency,[1],inactive
CNCC(=O)N[C@@H](CCCN=C(N)N)C(=O)N[C@H](C(=O)N[C@@H](Cc1ccc(O)cc1)C(=O)N[C@H](C(=O)N[C@@H](Cc1cnc[nH]1)C(=O)N1CCC[C@H]1C(=O)N[C@@H](C)C(=O)O)C(C)C)C(C)C,Potency,[1],inactive
CC(C)Cc1ccc([C@H](C)C(=O)O)cc1,Potency,[1],inactive
Oc1ccc(Cl)c2c1CCC2,Potency,[1],inactive
CN[C@H](CC(C)C)C(=O)N[C@H]1C(=O)N[C@@H](CC(N)=O)C(=O)N[C@H]2C(=O)N[C@H]3C(=O)N[C@H](C(=O)N[C@@H](C(=O)O)c4cc(O)cc(O)c4-c4cc3ccc4O)[C@H](O)c3ccc(c(Cl)c3)Oc3cc2cc(c3O[C@@H]2O[C@H](CO)[C@@H](O)[C@H](O)[C@H]2O[C@H]2C[C@](C)(N)C(O)[C@H](C)O2)Oc2ccc(cc2Cl)[C@H]1O (some centres not stated),Potency,[1],inactive
NC[C@@H]1CC[C@@H](N)[C@@H](O[C@H]2[C@H](O)[C@@H](O[C@H]3O[C@H](CO)[C@@H](O)[C@H](N)[C@H]3O)[C@H](N)C[C@@H]2N)O1,Potency,[1],inactive
CCCCC[C@H](O)/C=C/[C@@H]1[C@@H](C/C=C\CCCC(=O)O)[C@@H](O)C[C@H]1O,Potency,[1],inactive
O=C(O)/C=C/C(=O)Nc1ccc(S(=O)(=O)Nc2nccs2)cc1,Potency,[1],inactive
Nc1ccc(N)c([N+](=O)[O-])c1,Potency,[2],27.3 µM (active)
same,Potency,[3],21.7 µM (active)
same,Potency,[4],8.63 µM (active)
CS(=O)(=O)c1ccc([C@@H](CC2CCCC2)C(=O)Nc2cnccn2)cc1Cl,Potency,[2],21.7 µM (active)
O=C1Cc2ccccc2C1,Potency,[4],inactive
